Rows were chosen to be rich in hits. Some 3.6% of all compounds tested hit in one or more screens of this group.
mHTT CaM bind: mutant huntingtin-calmodulin interaction inhibitors – biochemical, AlphaScreen, primary screen | P42858 | AlphaScreen His-mHTT/GST-CaM binding, luminescence | 3.6% of 190,000 active | inhibition, % at 15 µM | AID 1671202, 2021;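 note: 0% = both proteins with DMSO and 100% = one protein alone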
Pf apPOL block: Pf-apPOL inhibitors, biochemical, fluorescence; Recombinant Pf-apPOL, molecular beacon fluorescence, 1.5 h; inhibition, % at 10 µM; 0.25% of 210,000 active; AID 1794808, 2022
* = called active by the depositor; . = no result shown. Cut-off read from the data, not from the text of the source: active = inhibition above about 50%; inactive = the rest.

SMILES	mHTT CaM bind	Pf apPOL block
CC(C)CC(=O)NC1CCCCCCC1	-2	2
O=[N+]([O-])c1ccc(C2=Nn3c(nnc3-c3cccc(Br)c3)SC2)cc1	-4	-11
O=C1CC(Cc2ccccc2)C(=O)N1c1cccc(C(F)(F)F)c1 (stereo not drawn)	-25	-2
COc1ccc2c(c1)C1(NC(=O)c3ccccc3N1)C(=O)N2 (stereo not drawn)	15	-7
CC(C)(C)N1Cc2nnn(Cc3ccccc3)c2-c2cc(F)ccc2S1(=O)=O	-6	-2
Cc1c(C(=O)NC(C)(C)C)sc2nc(-c3ccccc3)cn12	3	1
Clc1ccc(N=Cc2cc3ccccc3nc2Cl)cc1Cl	1	.
CC(=O)Nc1ccc(/C=C2\OC(=O)c3c2cc(C)[nH]c3=O)cc1	2	-4
O=C(NCc1cccnc1)c1c[nH]c2ccc(F)cc2c1=O	-7	-5
COc1ccc(C2/C=C\CN(C(=O)C3CCCC3)[C@@H](C)C(=O)N2Cc2ccc(F)cc2)cc1 (stereo partly drawn)	43	-2
CCCCN(CN1C(=O)C2C3C=CC(C3)C2C1=O)CN1C(=O)C2C3C=CC(C3)C2C1=O (stereo not drawn)	6	0
CC(=O)Nc1ccc(-c2noc(C3CCN(C(=O)c4cc5ccccc5[nH]4)CC3)n2)cc1	98*	3
CC1CCc2cc(F)cc3c(O)c(C(=O)NCCCN4CCOCC4)c(=O)n1c23 (stereo not drawn)	27	-80
O=C1N=c2ccc(Br)cc2=C1c1sc(=O)n(-c2ccccc2)c1O	8	-6
Cc1cc(/C=C2\NC(=O)N(Cc3ccc(Cl)cc3)C2=O)c(C)n1-c1ccc(C#N)cc1	51*	-4
O=C1OC(c2ccc(Cl)cc2)=C/C1=C/c1ccc(-c2ccccc2C(=O)O)o1	56*	-1
O=C(Nc1ccc(F)cc1)C1CC(=O)N(CCc2c[nH]c3ccc(Cl)cc23)C1 (stereo not drawn)	55*	-11
COc1cc(/C=C2\NC(=O)NC2=O)cc(Br)c1OC(C)C	0	-5
Cc1ccc(C)c(N=Cc2cc3c(cc2[N+](=O)[O-])OCO3)c1	66*	.
CC1(C)CC(=O)C2=C(C1)NC1=C(C(=O)c3ccccc31)C2c1ccc(O)cc1 (stereo not drawn)	50	-4
NS(=O)(=O)c1ccc(CNC(=O)Cc2csc(NC(=O)c3cccs3)n2)cc1	0	-7
Cc1ccc(NC(=O)c2csc(-c3ccc(C)n3C)n2)cc1	60*	-6
CCN(CC)C(=O)Cn1cc(C=O)c2cc(Br)ccc21	3	-3
O=C(c1nccc2ccccc12)N1CCC2(CC1)NC(=O)N(Cc1cccc(Cl)c1)C2=O	24	-8
Cn1cc(Cn2cc(N)cn2)cn1	9	.
SMILES	mHTT CaM bind	Pf apPOL block
CC(=O)NC1=NC(=O)/C(=C/c2ccc(F)cc2)S1	-6	-4
COc1ccccc1N1CCN(S(=O)(=O)c2ccc3[nH]c4c(c3c2)CCCC4)CC1	50*	-5
O=C(NCCC1=CCCCC1)c1c[nH]c2ccc(S(=O)(=O)N3CCc4ccccc43)cc2c1=O	9	-6
CCN(CC)S(=O)(=O)c1ccc2[nH]cc(C(=O)NCCCN3CCCC3=O)c(=O)c2c1	51*	-24
COc1cc(CN2CCC3(C=Cc4ccccc43)CC2)c([N+](=O)[O-])cc1OC	32	-3
COc1nc(C)nc(NC=C(C#N)C(=O)C2CC2)n1	.	-10
COc1ccc(N2CCN(CC(O)COc3ccccc3C(C)(C)C)CC2)cc1 (stereo not drawn)	71*	2
O=C1C(=Cc2ccnc3ccccc23)Oc2cc(O)ccc21	10	-6
O=C(Nc1cc(Cl)cc(Cl)c1)c1ccc(F)c(S(=O)(=O)NCc2ccc(F)cc2)c1	53*	39
COc1cc(/C=C2\C(=O)ON=C2C)cc(Br)c1OCc1ccc(C)cc1	70*	14
COc1cc(OC)cc(N2CCN(Cc3ccc(F)cc3)C(C)C2=O)c1 (stereo not drawn)	79*	-5
Cc1ccc(N2CC(C(=O)NCc3ccccn3)CC2=O)cc1 (stereo not drawn)	100*	-19
Cc1cc(C)c2[nH]c3c(c2c1)CC(NC(=O)C1CCCO1)CC3 (stereo not drawn)	54*	-3
CN(C)S(=O)(=O)Oc1cc2sc(=O)oc2cc1Cl	19	-5
COc1cc(NC(=O)Nc2cccc3cccnc23)cc(OC)c1OC	30	-6
Cc1nc(-c2ccc(C(=O)NCc3cccnc3)cc2)cs1	-1	-2
CCn1cc(CN2CCC(C(=O)NCc3ccc(N(C)C)cc3)CC2)c2cc(OC)ccc21	56*	-2
COC(=O)C(C)Oc1ccccc1C=C1Oc2cc(OC)ccc2C1=O (stereo not drawn)	-2	-8
O=C(c1ccc(Cl)c(Cl)c1)N1CCN(c2ccc([N+](=O)[O-])c3cccnc23)CC1	8	1
Cc1cccc2c1NC(c1ccc([N+](=O)[O-])cc1)C1CC=CC21 (stereo not drawn)	17	3

High-throughput results: PubChem, University of Kansas High Throughput Screening Laboratory
